Many of the other results were omitted from the sample, so hits are more common in it than they were.
IkB signaling – IkB Signaling; hit rate 0.04% among 110,000; Potency, µM (series often up to 57.1 µM); ABC-DLBCL IkBa-CBG/CBR dual luciferase ratio, 4 h; response scale: scaled: untreated 0%, proteasome inhibitor 100%; active means well fitted curve in the direction sought with a large enough effect in the signal ratio, not every such curve was filed as active; inconclusive means small, poorly fitted or top-dose-only effect, or a change in a side signal; the % refers to the signal ratio;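 further: the direction sought is a rising ratio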
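Luminescence ratio of IκBα-fused green versus native red beetle luciferase in OCI-Ly3 cells, 4 h post-doxycycline with compound; red signal alone, scaled from basal (0%) to zero light (-100%), flagged nonspecific or cytotoxic effects.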
ERK AVP inh – qHTS Assay for Inhibitors of the ERK Signaling Pathway using a Homogeneous Screening Assay; hit rate 0.99% among 72,000; Potency, µM (top dose mostly 57.5 µM), usual class: inhibitors; HEK293-V1b, vasopressin-stimulated pERK AlphaScreen; AID 995, 2007; further: nearly all actives have a fitted effect of over 55% in size
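Phosphorylated ERK1/2 detected via AlphaScreen bead proximity in lysates of V1b-expressing HEK293 cells given 25 nM vasopressin for 5 min after 30 min compound exposure (37 °C). AC50 from Hill equation; basal DMSO 0%, vasopressin 100%.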
GFP derepression – qHTS Assay for Epigenetic Modulators. mouse C127i GFP locus derepression, cytometry, 30 h. Potency, µM (highest dose often 46.1 µM). hit rate 0.09% among 68,000. AID 597, 2007
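Murine C127i mammary cells carrying a silenced, stably integrated CMV-driven GFP reporter were treated with compound for 30 hours at 37 C. After PBS washes, GFP-positive cells were counted by laser-scanning microplate cytometry.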
HBB splicing – qHTS Assay for Modulators of Hemoglobin Beta Chain Splicing. HBB splicing reporter cell assay, activation; EGFP reporter with mutant IVS2-654 intron; response scale: normalised to 500 nM splice-correcting PNA. Potency, µM (titrated, usually from 46.1 µM), hits mostly activators. hit rate 0.06% among 65,000. AID 925, 2007
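HeLa cells stably expressing EGFP interrupted by mutant beta-globin intron 2 (IVS2-654), 500/well in 2% FCS. Treated with compound for 2 days at 37C. Splicing correction scored as total well GFP intensity (488 nm excitation, 500-520 nm emission); 500 nM antisense PNA served as control.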
CRE Fsk mod – Cell signaling CRE-BLA (Fsk stim). CHO CRE-bla reporter (cAMP response element driving beta-lactamase), forskolin EC10, beta-lactamase ratio. Potency, µM (highest dose often 38.2 µM), usual class: activators. hit rate 2.5% among 71,000. AID 662, 2007; active means well fitted activation curve with a large enough effect in the signal ratio, with a control signal flat, not every such curve was filed as active; inconclusive means small, poorly fitted or top-dose-only effect, or effect the other way, or a change in a side signal; the % refers to the signal ratio
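Using CellSensor CRE-bla CHO cells in Opti-MEM with 0.5% dialyzed FBS, compounds were titrated with EC10 NKH 477 for 3 h at 37 °C. CCF4 ratio (460/530 nm) gave %Activity; AC50 derived.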
Of the large screens only hits and unclear results are named; the others gave an inactive call. Unless noted, the call rests on the fitted dose curve; in most records, active means well fitted curve in the direction sought with a large enough effect; inconclusive means small, poorly fitted or top-dose-only effect, or another doubt; inactive means no such curve, though single readings can be large; an effect the other way counts as inactive or inconclusive.

c1ccc(N2CCN(c3ncnc4c3oc3ccccc34)CC2)cc1	IkB signaling inconclusive, ERK AVP inh 31.6µM, CRE Fsk mod inconclusive
COc1ccc(Oc2ncc3nc(-c4ccc(F)cc4)c(=O)n(Cc4cccs4)c3n2)cc1	CRE Fsk mod 13µM
Cc1ccc2cc(C#N)c(NCCNC(=O)C3CC3)nc2c1C	ERK AVP inh 25µM, CRE Fsk mod inconclusive
c1ccc2c(c1)CCN(c1nc3cc4c(cc3s1)OCO4)C2	IkB signaling inconclusive
COc1cccc(Cn2c(=O)c(C)nc3cnc(N(C)C)nc32)c1	CRE Fsk mod 12.6µM
Cc1ccccc1-n1nc2c(c1NC(=O)c1cc3ccccc3oc1=O)CS(=O)C2 (configuration not stated)	CRE Fsk mod 2.5µM
COc1ccccc1C(=O)Nc1cccc(-c2cn3ccsc3n2)c1	IkB signaling inconclusive, CRE Fsk mod 3.2µM
CC(=O)OC[C@@H]1O[C@@H](O/N=C2/C[C@@H](O)[C@@H](O)[C@@H]3[C@@H]4C(=O)N(C[C@@H]5CCCO5)C(=O)[C@H]4CC[C@@H]23)[C@H](OC(C)=O)[C@H](OC(C)=O)[C@@H]1OC(C)=O	none (no result: IkB signaling, GFP derepression, CRE Fsk mod)
CCN(CC)CCSc1nnc2c3cc(F)ccc3n(CC)c2n1	none (no result: ERK AVP inh, GFP derepression, HBB splicing, CRE Fsk mod)
N#Cc1c(-c2ccccc2)cc(C2CC2)nc1N	CRE Fsk mod 2µM
COc1ccc(-c2nnc3sc(C(C)N4C(=O)c5ccccc5C4=O)nn23)cc1 (configuration not stated)	CRE Fsk mod 10µM
COc1cc(Cl)c(NS(=O)(=O)c2ccc(-c3cnc(C4CC4)o3)cc2)c(OC)c1	none (no result: ERK AVP inh, GFP derepression, HBB splicing, CRE Fsk mod)
O=C(Nc1cccc(F)c1)N1CC=C(n2c(=O)[nH]c3ccccc32)CC1	IkB signaling inconclusive, ERK AVP inh 20µM
CCOC(=O)C1CCCN(c2ncnc3c2oc2ccccc23)C1 (configuration not stated)	ERK AVP inh 25.1µM
CCOc1ccc2nc(NC(=O)CSc3nc4c(c(=O)n(C)c(=O)n4C)n3C(C)C)sc2c1	IkB signaling inconclusive, ERK AVP inh inconclusive, CRE Fsk mod 4µM
C=C1C2CC[C@@]3(C)C(c4ccoc4)OC(=O)C[C@@]13OC1CC(OC(C)=O)C(C)(C)C(CC(=O)OC)[C@@]12C (some centres not stated)	none (no result: IkB signaling, GFP derepression, HBB splicing, CRE Fsk mod)
Brc1ccc2c(c1)c1nc3ccccc3nc1n2CCN1CCOCC1	ERK AVP inh 31.6µM, CRE Fsk mod 12.6µM
Cc1ccc(NC(=O)C2CCN(S(=O)(=O)c3cccc4cccnc34)CC2)nc1	IkB signaling inconclusive, ERK AVP inh 31.6µM
CSc1nnc2c3cc(C)ccc3n(Cc3ccccc3)c2n1	CRE Fsk mod 2µM
COc1ccc(-c2nn(C)c(=O)c3ccccc23)cc1NC(=O)Cn1nc(C)c2ccccc2c1=O	IkB signaling inconclusive, ERK AVP inh inconclusive, CRE Fsk mod inconclusive
CCn1c(SCC(=O)Nc2nc3ccc(OC)cc3s2)nc2c1c(=O)n(C)c(=O)n2C	IkB signaling inconclusive, ERK AVP inh inconclusive, CRE Fsk mod 2µM
O=S1(=O)Nc2c(ccc3cccnc23)-c2ccccc21	IkB signaling 0.79µM, CRE Fsk mod inconclusive
COc1ccc(Nc2nc(N3CCCCC3)nc(N3CCCCC3)n2)c(OC)c1	CRE Fsk mod inconclusive
O=C(Nc1ccccc1[N+](=O)[O-])c1csnn1	none (no result: ERK AVP inh, GFP derepression, HBB splicing, CRE Fsk mod)
Oc1[nH]c2ccccc2c1C=Nc1ccc2c(c1)OCCO2	IkB signaling inconclusive, ERK AVP inh 20µM
CCCN(CCC)c1nc(C)cc(C(C#N)c2nc3ccccc3o2)n1 (configuration not stated)	CRE Fsk mod 1.58µM
CCc1nc(SCC(=O)N2CCN(C(=O)c3ccco3)CC2)c2c3c(sc2n1)CCCC3	IkB signaling inconclusive, ERK AVP inh 20µM
COc1cccc(Cn2c(=O)c(C)nc3cnc(Nc4cccc(OC)c4)nc32)c1	ERK AVP inh inconclusive, CRE Fsk mod inconclusive
COc1ccc(-n2c(=O)c(-c3cccs3)nc3cnc(N4CCOCC4)nc32)cc1	CRE Fsk mod inconclusive
COc1ccc(NC(=O)CSc2nc3ccccc3nc2N2CCC(C)CC2)cc1	none (no result: ERK AVP inh, GFP derepression, HBB splicing, CRE Fsk mod)
Oc1c(CN2CCN(c3ccccn3)CC2)cc(Cl)c2cccnc12	IkB signaling inconclusive, ERK AVP inh 31.6µM, GFP derepression 3.16µM, CRE Fsk mod inconclusive
CCNc1ncc2nc(C)c(=O)n(C)c2n1	ERK AVP inh inconclusive, CRE Fsk mod inconclusive
CC(=O)N(C[C@@H](C)C(=O)O)c1c(I)cc(I)c(N)c1I	none
COCCn1c(=O)c(-c2cccs2)nc2cnc(Oc3ccccc3)nc21	CRE Fsk mod inconclusive
Cc1ccc2c(c1)c(C)c(C)n2CC(O)Cn1nc(C)c(Br)c1C (configuration not stated)	CRE Fsk mod 2µM
Cn1c(=O)[nH]c(=O)c2c1nc(CN1CCN(c3cccc(Cl)c3)CC1)n2CCCc1ccccc1	CRE Fsk mod 7.94µM (no result: ERK AVP inh, GFP derepression)
Cc1ccc(CNC(=O)c2cc3c(=O)n4cccc(C)c4nc3n(CC3CCCO3)c2=N)cc1 (configuration not stated)	CRE Fsk mod inconclusive
Cc1ccc(SCCNC(=O)CN2C(=O)c3ccccc3S2(=O)=O)cc1	ERK AVP inh 7.9µM (no result: HBB splicing)
O=C(CN1C(=O)c2ccccc2S1(=O)=O)NCCSc1ccccc1	none
CC(C)Nc1nc(NC(C)C)nc(N(C)C#N)n1	CRE Fsk mod 12.6µM
CCOC(=O)c1c(-c2ccccc2)csc1NC(=O)c1cc(-c2cccc(OC)c2)on1	none (no result: ERK AVP inh, GFP derepression, HBB splicing, CRE Fsk mod)
Cc1cc(C)cc(NC(=O)C(=O)NCCc2sc(-c3cccc(F)c3)nc2C)c1	none (no result: ERK AVP inh, GFP derepression, HBB splicing, CRE Fsk mod)
Cc1cc(OCCCSc2nc(-c3ccc(C(C)(C)C)cc3)nc3cc(=O)[nH]n23)ccc1Cl	none (no result: ERK AVP inh, GFP derepression, HBB splicing, CRE Fsk mod)
COc1ccc(OC)c(-c2nc3c(C#N)c[nH]n3c2NC2CCCCC2)c1	none (no result: ERK AVP inh, GFP derepression, HBB splicing, CRE Fsk mod)
C=CCn1c(SCc2c(C)noc2C)nc2cc(C(=O)O)ccc2c1=O	CRE Fsk mod inconclusive
COCC(=O)N1CCC2(CC1)CCN(c1ccc(-c3ccccc3)cc1)CC2	ERK AVP inh inconclusive
CC1=C(C(=O)Nc2ccc(F)cc2F)C2(CCN(C(C)C)CC2)OC1=O	none (no result: ERK AVP inh, GFP derepression, HBB splicing, CRE Fsk mod)
FC(F)(F)c1ccccc1-c1cc(NCc2cccnc2)ncn1	none
O=C(CSCc1cc(=O)c2ccccc2[nH]1)Nc1cccc(C(F)(F)F)c1	none (no result: ERK AVP inh, GFP derepression, HBB splicing, CRE Fsk mod)
COCCn1c(=O)c(-c2cccs2)nc2cnc(Oc3ccc(OC)cc3)nc21	CRE Fsk mod 10µM
Cc1cc(-c2nc3ccccc3o2)c2ccccc2n1	CRE Fsk mod inconclusive
COCCn1c(=O)c(-c2cccs2)nc2cnc(N3CCOCC3)nc21	CRE Fsk mod 2µM
Cc1noc(C)c1CSc1nc2sc(C)c(C)c2c(=O)n1C1CCCC1	CRE Fsk mod 2µM
Cn1c(=O)[nH]c(=O)c2c1nc(CN1CCN(c3cccc(Cl)c3)CC1)n2Cc1ccccc1Cl	none (no result: ERK AVP inh, GFP derepression)
Cc1ccc(NC(=O)N(Cc2ccc3c(c2)OCO3)Cc2cc3cc4c(cc3[nH]c2=O)OCCO4)cc1	CRE Fsk mod inconclusive (no result: HBB splicing)
CC(C)CNC(=O)c1c(N)n(/N=C/c2cccnc2)c2nc3ccccc3nc12	none (no result: IkB signaling, ERK AVP inh, HBB splicing, CRE Fsk mod)

From PubChem BioAssay
